According to PubChem BioAssay AID463190 (Sanford-Burnham Center for Chemical Genomics, 2010):
The whole screen tested about 330,000 compounds, of which about 7,300 (2.2%) were called active.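 Rule for the calls: active = inhibition of at least 40%; inactive = the rest.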 This excerpt belongs to a sample that is enriched for actives.

assay: growth inhibition of tim10-1 ts yeast – luminescence, uHTS, primary screen (AID 463190);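 note: mutant grown at 25 °C; 0% = DMSO wells with yeast and 100% = wells holding no yeast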; details: S. cerevisiae tim10-1 ts strain growth, BacTiter-Glo, 24 h; at 20 µM; active compounds read high

inhibition, inactive:
CN(C)Cc1c(O)ccc2c(=O)c(-c3ccccc3Cl)coc12 1.49%
CN(C)c1ccc(/C=C/C(=O)c2ccc(O)cc2)cc1[N+](=O)[O-] 15.8%
CC1=NNC(=O)C1CC(=O)N/N=C/c1ccncc1 (stereo not given) 7.67%
O=C(Nc1cccc([N+](=O)[O-])c1)N1CCc2ccccc2C1 13.3%
COc1cc(C(=O)OCC(=O)NC(C)CCc2ccccc2)cc(OC)c1OC (stereo not given) 13.5%
CCOc1cccc(-c2nnc(SCC(=O)NC3CC3)n2C)c1 6.04%
CC(C)CCN1CCC(C)(NC(=O)c2ccccc2)C1=O (stereo not given) 10.4%
Cc1ccccc1-c1ccc(Nc2ccc(C(=O)N3CCOCC3)cc2)nn1 3.37%
COc1ccc(/C(=N\O)c2nccc3cc(OC)c(OC)cc23)cc1OC 17.4%
COc1ccc(NC(=O)CCCN2C(=O)C(c3ccccc3)Oc3cccnc32)cc1 (stereo not given) 37%
Cc1ccc(NS(=O)(=O)c2c(C)[nH]c(=O)[nH]c2=O)cc1C 0.26%
Cc1ccc(/C=N/NC(=O)CN2CCN(Cc3ccccc3)CC2)s1 -3.89%
Cc1cc(OC(=O)c2c(Cl)cccc2Cl)nc(C)n1 35%
Cc1ccc(-n2nc(C)c(/C=N/NC(=O)c3cccs3)c2Cl)cc1 -6.6%
Cc1cc(C)cc(NC(=O)NC2CCCCCCC2)c1 14.5%
O=C(CC1(O)C(=O)N(CN2CCOCC2)c2ccccc21)c1ccccc1 (stereo not given) 15.9%
CCOC(=O)c1c(Cc2ccc(Cl)cc2)c[nH]c1C 29.9%
COc1ccccc1NC(=O)N1CCCC1C(=O)NCc1cccs1 (stereo not given) 16.7%
CCS(=O)(=O)Nc1ccc(C2=NN(S(=O)(=O)c3ccc(F)cc3)C(c3ccco3)C2)cc1 (stereo not given) 13.9%
COc1ccc(-c2cc(C)nc3nc(N)nn23)cc1 10.4%
CCOC(=O)C1CCN(C(=O)c2ccccc2N(C)S(=O)(=O)c2ccccc2)CC1 25%
COc1ccc(NS(=O)(=O)c2ccc3oc(SCC(N)=O)nc3c2)cc1 6.21%
COCCCN(C(=S)Nc1c(C)cc(C)cc1C)C(C)c1ccncc1 (stereo not given) 21.3%
O=C(CC1CCCCC1)NCc1ccccc1 11.1%
COc1ccc(OC)c(C(O)c2nc3ccccc3n2C)c1 (stereo not given) 12%
Cc1cccc(Nc2ccccc2C(=O)NCc2ccco2)c1C 29.9%
COC(=O)C1CCN(C(=O)c2ccc3oc(Cc4ccc(Cl)cc4)nc3c2)CC1 14.5%
Cc1ccc(C(=O)NC23CC4CC(CC(C4)C2)C3)c(Cl)c1 -11.9%
C/C(=N\Nc1nc(N2CCOCC2)nc(N2CCOCC2)n1)c1ccc([N+](=O)[O-])cc1 14%
CC(C)c1ccc(S(=O)(=O)N2CCN(C(C)C(=O)NC3CCCC3)CC2)cc1 (stereo not given) 13.4%
COc1ccc(N2CCN(C(=O)COC(=O)c3cccc(S(=O)(=O)Nc4ccccc4OC)c3)CC2)cc1 19.1%
Cc1cnc(C(=O)Oc2cccc(Cl)c2Cl)cn1 -10.1%
CN1C/C(=C/c2cccs2)C(=O)/C(=C\c2cccs2)C1 19.2%
O=C(CNC(=O)c1ccccc1)NCC(=O)OCc1ccc(Cl)cc1 -23.2%
CCOC(=O)C1(C(F)(F)F)N=C(N(C)C)OC(N(C)C)=N1 0.707%
COCCN(CCOC)c1nc(N)c2c(N)nc3c(c2c1C#N)CC(=O)N3Cc1ccc(Cl)cc1 28.9%
O=C(CC1N=C2c3ccccc3N=C(SCc3ccccc3Cl)N2C1=O)NCc1ccco1 (stereo not given) 24.8%
O=C(CN1C(=O)c2ccccc2S1(=O)=O)NC1CCCCC1 7.88%
CC1=C(C(=O)OCc2ccccc2)C(c2ccco2)n2ncnc2N1 (stereo not given) 20.9%
CCOc1ccc(S(=O)(=O)Nc2nc3cc(OC)ccc3s2)cc1 -15.2%
Cc1cc(C)cc(OCC(=O)O/N=C(\N)Cc2ccc([N+](=O)[O-])cc2)c1 19.4%
ON=C1/C(=N\O)CC2(C/C1=N/O)OCCO2 -13.1%
COc1ccc(CCCc2nnc(SCc3nc4ccccc4c(=O)[nH]3)n2C)cc1 19.4%
Cc1ccccc1C(=O)N1CCC(C(=O)Oc2ccc(C#N)cc2)CC1 -2.27%
Cc1ccc(S(=O)(=O)N2CCN(C(=O)CSc3cc(C)ccc3C)CC2)c(C)c1 23.1%
COc1cc2sc(C)nc2cc1C 13.3%
Cc1nc2nc(C)c(CCC(=O)N3CCN(c4ccccc4)CC3)c(C)n2n1 1.14%
CC(C)CC(=O)N/C(N)=N/c1nc2ccccc2s1 19.6%

inhibition, active:
CCSC1=C(C#N)C(=O)n2c1cc1c2CCCC1 58.8%
COc1cc(NS(=O)(=O)c2ccc3ccccc3c2)c2ncccc2c1 40.5%
O=c1c(-c2ccc3c(c2)OCCO3)c(C(F)(F)F)oc2cc(O)cc(O)c12 44%
Cc1ccccc1NCC(=O)N/N=C\c1ccc([N+](=O)[O-])s1 53.3%
COc1ccc(S(=O)(=O)Nc2ccc(O)c(Sc3nc4ccccc4s3)c2)cc1 44.6%
Cc1cccc(NC(=S)Nc2ccc(Cl)c(Cl)c2)c1 49.9%
Cc1ccc(Nc2nc(-c3ccc(O)cc3O)cs2)nc1 43.9%
CN(C)CCN(C(=O)C1=COCCO1)c1nc2ccc(Cl)cc2s1 66.5%
CCc1nn(CCCC(=O)Nc2ccc(C)cc2C)c(=O)c2cc3occc3n12 41.6%
COc1ccc(OC)c2sc(NC(=O)C3COc4ccccc4O3)nc12 (stereo not given) 47.3%
COc1ccccc1-n1ccnc(SCC(=O)NC2CCCCC2)c1=O 43.2%
Cc1cc(C)n(-c2nc(SCC(=O)N3CCCC3)c3c4c(sc3n2)CCCC4)n1 52.2%
